Consider 34 compounds from PubChem BioAssay (NCI).

Compounds without any hit were thinned out: in the full panel of roughly 83,000, 20% have a hit.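 The test compound was applied at a single concentration to cells in 96-well plates for 48 hours, and percent growth was recorded.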 A number with no mark means an inactive call. Activity calls are given as the source filed them. How the source made its calls: active means growth percent below 10; inactive means the rest.

The subject of the assay is TK-10 renal. The assay is described as follows: NCI-60 one-dose screen, 48 h (100 = growth as untreated, 0 = no growth, -100 = all killed). Particulars: 10 µM unless noted.
As for `CCCCSc1nc(Nc2ccc(S(N)(=O)=O)cc2)c(C#N)c(-c2ccc(Cl)cc2)n1`, the growth is 77.1%.

Turning to `COc1cc(-c2cc(-c3cccc(OCC(=O)O)c3)[nH]c(=O)c2C#N)cc(OC)c1OC`, the growth was 102%. The value for `NS(=O)(=O)c1ccc(-n2cc(-c3cccc(NC(=O)c4cc(N5CCOCC5)cc(C(F)(F)F)c4)c3)nn2)cc1` was 86.3%; that for `COc1cc(-c2ccc(/C=N/NC(=O)c3[nH]c4ccc(Br)cc4c3-c3ccccc3)o2)cc(OC)c1OC` was 112%; that for `COc1ccc(C2=NN(c3ccccc3)C(c3ccc(OCc4ccccc4)c(OC)c3)C2)cc1OC` (centres undefined) was 120%. With `CC(C)(C)OC(=O)/C=C/c1cccc2c1C(=O)NC(C)(c1cc3cc(Cl)ccc3oc1=O)N2` (centres undefined) the figure was 66.2%. Consider `O=C(Nc1ccccc1)N1CCN(c2cc(-c3cn(-c4ccccc4)nc3-c3cccc(O)c3)ccn2)CC1`, for which the growth is 129%. In the case of `COc1ccc(NC(=O)Cn2c3c(sc2=O)[C@H]2[C@@H](O)[C@@H](O)[C@H](O)[C@@H]2CS3)cc1`, the growth was 112%. Take `N#Cc1c(-c2ccccc2Cl)cc(-c2c[nH]c3ccccc23)[nH]c1=O`: the growth was 102%. For `COc1ccc(C(=O)/C=C/c2cccc(Cl)c2Cl)cc1S(N)(=O)=O`, the growth is 20.3%. With `CNC(=O)c1cccc(NC(=O)c2ccc3c(c2)nnn3/C(C#N)=C/c2ccccn2)c1` the figure was -25.4% (active). For the compound `COc1c(F)ccc(C(=O)Nc2ccc3nc(NC(=O)C4CCCN(S(=O)(=O)c5ccc(C#N)cc5)C4)sc3c2)c1F` (centres undefined), the growth is 112%. Turning to `O=C(Cn1c2c(sc1=O)[C@H]1[C@@H](O)[C@@H](O)[C@H](O)[C@@H]1CS2)N1CCOCC1`, the growth was 88.2%. `Nc1nc(-c2ccccc2)c(N=Nc2ccc([N+](=O)[O-])cc2Cl)s1`: the growth was 172%. `C=Cn1cc(C(=O)O)c(=O)c2cc(F)c(N3CCN(c4nccc(-c5nccs5)n4)CC3)cc21`: the growth was -13.2% (active). In the case of `C/C(=N\N=C1/C(=O)Nc2ccc(Cl)cc21)c1ccc2c(c1)Nc1ccccc1S2`, the growth is 22.4%. With `CC1=C(C(=O)c2ccccc2)C(c2cccc3ccccc23)n2c(nc3ccccc32)N1` (centres undefined) the figure was 83.8%; with `C#C[C@]1(O)CC[C@H]2[C@@H]3CC=C4c5sc(-c6ccc(O)c(O)c6)nc5CC[C@]4(C)[C@H]3CC[C@@]21C`, -44.9% (active). Turning to `NS(=O)(=O)c1ccc(-n2cc(-c3cccc(NC(=O)c4cc(Cl)cc(Cl)c4)c3)nn2)cc1`, the growth was 114%. Regarding `COc1ccc(-c2nnc3ccc(N/N=C/c4ccc(C)cc4)nn23)cc1`, the growth was 82.7%.

Take `O=C(Nc1ccc(C(F)(F)F)cc1)Nc1ccc2oc(=O)ccc2c1`: the growth is 36.1%. With `O=c1[nH]c(=O)c2c(-c3cc4ccccc4oc3=O)ccnc2[nH]1` the figure was 105%; with `CC1(C)CC[C@]2(C(=O)O)CC[C@]3(C)C(=CCC4[C@@]5(C)C[C@@H](O)[C@@H]6OC(c7ccccc7Br)OC[C@@]6(C)C5CC[C@]43C)C2C1` (some centres undefined), 21%; with `COc1cc(-c2nc3ccc(C)cc3[nH]2)ccc1OCc1nnc(-c2ccc(Br)cc2)o1`, 33.2%. The value for `Clc1cccc(N/N=C/c2c[nH]c3ccc(Br)cc23)n1` was 63.9%; that for `Cn1cc(-c2cc3nc(-c4cn(C)c5ncccc45)cc(N)n3n2)c2cc(Cl)ccc21` was -83.2% (active); that for `Cn1cc(-c2nnc(N)nc2-c2c[nH]c3ccccc23)c2cccnc21` was 91.5%. The value for `Cc1ccc([C@H]2C(C(=O)c3ccc(Cl)cc3)C3(N[C@@H]2c2ccccc2)C(=O)Nc2ccccc23)cc1` (some centres undefined) was 40.8%; that for `O=C(Cn1nc(-c2ccccc2)ccc1=O)N/N=C/c1ccc(N2CCOCC2)cc1` was 103%; that for `COc1cc2c(c(OC)c1OC)C(=O)CC(c1cccc(NC(=O)c3cccc([N+](=O)[O-])c3)c1)O2` (centres undefined) was 71.7%. Take `COc1ccc2[nH]cc(-c3nnc(N)nc3-c3c[nH]c4ncc(Br)cc34)c2c1`: the growth was 101%. With `CC(C)c1ccc2c(N)c(C(=O)Nc3ccc(C(F)(F)F)cn3)sc2n1` the figure was 76.5%.

As to `C=C1CC[C@@H]2[C@]3(C)COC(c4ccco4)O[C@@H]3CC[C@@]2(C)[C@@H]1C/C=C1/C(=O)OCC1OC(C)=O` (some centres undefined), the growth is 111%. With `CCN(CC)c1ccc(/C=N/Nc2nc(-c3ccc(Br)cc3)cs2)c(O)c1` the figure was 96.5%.
